Fam108B counter – mouse Fam108B serine hydrolase inhibitors, primary screen, counter-screen for RBBP9 inhibitor project, biochemical, fluorescence polarization. inhibition, % at 9.51 µM. 300,000 compounds, 0.33% hits. AID 1947, 2009. recombinant Fam108B, FP-Rh probe fluorescence polarization;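 active = inhibition above the screen mean inhibition plus 3 SD, computed separately per campaign, cut at about 18% in these data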;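 also: inhibitors lower polarization as less probe binds the enzyme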
GSTO1 inh – inhibitors of recombinant GSTO1, primary screen, counter-screen for RBBP9 inhibitor project, biochemical, fluorescence polarization | Glutathione S-transferase omega-1 (Homo sapiens), P78417 | activity-based probe fluorescence polarization | inhibition, % at 5.96 µM | 300,000 compounds, 1.1% hits | AID 1974, 2009;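 active = inhibition above the campaign mean inhibition plus 3 SD, cut at about 35% in these data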;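 also: 0% = GSTO1-1 with DMSO and 100% = wells lacking GSTO1-1 enzyme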
PME-1 inh – PME-1 inhibitors via competitive probe labeling, primary screen, biochemical, fluorescence polarization, FP-Rh probe, HTS. Protein phosphatase methylesterase 1 (Homo sapiens), Q9Y570. recombinant PME-1. inhibition, % at 5.9 µM. 320,000 compounds, 0.53% hits;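 active = inhibition above the campaign mean of all compounds plus 3 SD, cut at about 26% in these data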;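 also: competitive labeling of PME-1 active site by serine hydrolase directed probe; 0% = PME-1 with DMSO and 100% = wells lacking PME-1 enzyme; inhibitors block probe labeling so polarization falls and inhibition rises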
PAD4 FP inh – human PAD4 inhibitors, primary screen, biochemical, fluorescence polarization, 1536-well format | Protein-arginine deiminase type-4 (Homo sapiens), Q9UM07 | recombinant PAD4, RCA probe fluorescence polarization | inhibition, % at 6.36 µM | 330,000 compounds, 0.41% hits;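 active = percent inhibition above a cutoff equal to the mean of all tested compounds plus 3 SD, cut at about 15% in these data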;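 also: 0% = PAD4 with RCA probe and DMSO and 100% = probe without PAD4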
Target sequence (Q9UM07 whole entry, looked up): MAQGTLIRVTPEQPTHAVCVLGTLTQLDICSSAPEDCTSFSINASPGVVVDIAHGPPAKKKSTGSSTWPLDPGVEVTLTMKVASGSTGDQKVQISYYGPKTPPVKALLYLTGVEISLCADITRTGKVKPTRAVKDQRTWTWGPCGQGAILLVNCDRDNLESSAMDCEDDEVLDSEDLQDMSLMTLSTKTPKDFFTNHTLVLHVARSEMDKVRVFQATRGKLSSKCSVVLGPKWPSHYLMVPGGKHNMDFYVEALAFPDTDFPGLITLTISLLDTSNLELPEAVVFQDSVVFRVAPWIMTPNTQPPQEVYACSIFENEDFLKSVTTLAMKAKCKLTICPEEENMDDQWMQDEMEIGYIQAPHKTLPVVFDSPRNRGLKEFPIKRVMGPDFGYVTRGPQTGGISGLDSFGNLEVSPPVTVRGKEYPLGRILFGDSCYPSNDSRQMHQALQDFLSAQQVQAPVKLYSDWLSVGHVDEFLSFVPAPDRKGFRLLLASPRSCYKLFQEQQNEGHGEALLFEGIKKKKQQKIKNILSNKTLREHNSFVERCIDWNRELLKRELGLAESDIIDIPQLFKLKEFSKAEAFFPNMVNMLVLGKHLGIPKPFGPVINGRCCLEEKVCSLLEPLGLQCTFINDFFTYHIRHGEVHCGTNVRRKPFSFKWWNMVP
LYPLA2 counter – LYPLA2 inhibitors, primary screen, counter-screen for PME1 inhibitor project, biochemical, fluorescence polarization, FP-Rh probe ABPP | inhibition, % at 5.9 µM | AID 2177, 2009 | 320,000 compounds, 0.38% hits | Acyl-protein thioesterase 2 (Homo sapiens), O95372 | recombinant LYPLA2;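 active = inhibition above the screen-wide mean plus 3 SD, limit set per campaign, cut at about 26% in these data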;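 also: 0% = LYPLA2 with DMSO and 100% = wells lacking LYPLA2 enzyme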
LYPLA1 counter – LYPLA1 inhibitors, primary screen, counter-screen for PME1 inhibitor project, biochemical, fluorescence polarization, FP-Rh probe ABPP | Acyl-protein thioesterase 1 (Homo sapiens), O75608 | recombinant LYPLA1 | inhibition, % at 5.9 µM | 320,000 compounds, 0.16% hits;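 active = inhibition above the mean of all tested compounds plus 3 SD, set per campaign, cut at about 14% in these data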;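 also: inhibitors block serine hydrolase probe labeling of LYPLA1 so polarization falls; 0% = enzyme with DMSO and 100% = wells lacking LYPLA1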
GSTO1 confirm – GSTO1 inhibitor hit confirmation, counter-screen for RBBP9 inhibitor project, biochemical, fluorescence polarization, triplicate. recombinant GSTO1, probe fluorescence polarization. AID 2176, 2009. shares compounds with GSTO1 inh. inhibition, % at 5.96 µM. 2,400 compounds, 54% hits;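 active = inhibition above the primary screen's cutoff, its mean inhibition plus 3 SD, cut at about 35% in these data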;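 also: loss of polarization as inhibitors block binding of rhodamine sulfonate ester activity probe; 0% = GSTO1 with DMSO and 100% = wells lacking GSTO1 enzyme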
GSTO1 recomb ABPP – inhibitors of purified human GSTO1, late-stage follow-up, biochemical, gel ABPP, SE-Rh probe, percent inhibition; shares compounds with GSTO1 inh; recombinant GSTO1, gel ABPP SE-Rh probe fluorescence; inhibition, % at 1 µM; 130 compounds, 30% hits; AID 463110, 2010;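 active = inhibition of the enzyme GSTO1 above about 75%, limit read from the data; inactive = inhibition below that limit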
The depositor's hits bear a star; x = no result given. An excerpt weighted towards active compounds, which were near 1.8% of everything screened.

SMILES | Fam108B counter | GSTO1 inh | PME-1 inh | PAD4 FP inh | LYPLA2 counter | LYPLA1 counter | GSTO1 confirm | others
O=C(CSc1nncs1)Nc1ccc(Cl)cn1 | 1.1 | -1.4 | 1.8 | -8.3 | 3.4 | -5.6 | x
O=C(OCC(=O)N1CCCC1=O)c1nc(Cl)c(Cl)c(Cl)c1Cl | -0.4 | 39.9* | -6.3 | -5.2 | -6.1 | -3.3 | 24.1
COc1cc2c(cc1OC)C(c1ccc(Cl)cc1)CC(=O)N2 (stereo not given) | -3.3 | 5.8 | -1.1 | 2.6 | -1.4 | -0.4 | x
O=C(NC1CCCCC1)C(c1cccnc1)N(C(=O)CCl)c1ccc(F)cc1 (stereo not given) | -1.9 | 94.7* | 1.7 | 2.7 | 4.3 | 7.2 | 97.3* | GSTO1 recomb ABPP=82.0*
Cc1cc(C)cc(NC(=O)c2ccc(S(=O)(=O)C(F)F)cc2)c1 | -0.8 | -3.0 | -0.9 | 0.0 | -1.5 | -1.7 | x
O=C(CCl)N=c1sccn1Cc1ccc(Cl)cc1Cl | -4.1 | 75.9* | 0.8 | 1.1 | -5.5 | -6.9 | 90.8*
COc1ccc(Oc2ccc(C(F)(F)F)cc2NC(=O)CC(CC(=O)O)c2ccccc2)cc1 (stereo not given) | 2.6 | 43.5* | -0.9 | 4.5 | 2.5 | 1.3 | 2.2
CC(=O)Oc1ccc(N(C(C)=O)S(=O)(=O)c2cccs2)c2ccccc12 | -2.4 | 51.8* | 12.4 | -5.4 | 0.5 | -1.4 | 13.5
COc1c(-c2ccc(O)c(O)c2)oc2cc(O)cc(O)c2c1=O | -2.5 | 40.5* | -10.1 | -6.0 | -5.6 | -8.6 | 22.3
CCOc1ccc(N(CCCCO)C(=S)NC(=O)c2ccc(C)c(Br)c2)cc1 | -4.8 | 47.3* | 2.8 | -4.2 | 8.7 | 0.3 | 11.3
CCOc1ccc(S(=O)(=O)N2CCN(C(=O)c3ccccc3Cc3ccccc3)CC2)cc1 | -3.1 | -5.6 | 6.3 | -1.9 | 1.7 | 0.7 | x
O=C(CSc1nnc(-c2ccco2)o1)c1ccc(F)c(F)c1 | -0.8 | 37.5* | 0.0 | -1.7 | 9.6 | 7.0 | 30.6
CCn1c2ccccc2c2cc(NC(=O)c3cc(OC)cc(OC)c3)ccc21 | 4.7 | -3.7 | 8.3 | -3.0 | -8.4 | -8.2 | x
O=C(NNc1cc(Br)c(O)c(Br)c1)c1ccccc1 | 5.1 | 64.9* | 2.7 | -1.3 | 7.5 | -1.4 | 27.4
Cc1ccc2nc(/C(C#N)=C\c3ccc([N+](=O)[O-])o3)[nH]c2c1 | 6.5 | 39.3* | 3.3 | -26.6 | -11.0 | -5.4 | 22.5
N#Cc1ccccc1OCC(=O)Nc1c(C(=O)C2CC2)oc2ccccc12 | -4.3 | 81.3* | 3.2 | -0.4 | -7.2 | -4.5 | 97.6*
O=C(CSc1ncn[nH]1)Nc1ccc(Cl)c(Cl)c1 | -5.4 | 51.7* | -0.9 | 1.7 | -0.4 | -3.1 | 33.8
O=[N+]([O-])c1ccc(CN2CCN(c3nc4ccccc4s3)CC2)cc1 | -2.2 | 1.5 | -4.5 | -4.5 | 1.4 | -0.7 | x
CCCS(=O)(=O)c1c(S(=O)(=O)CCC)c2c(C)cccn2c1C(N)=O | -0.2 | 0.4 | 0.6 | -2.2 | 0.7 | 2.6 | x
O=C(O)c1cccc(NC2=C(N3CCOCC3)C(=O)c3ccccc3C2=O)c1 | 2.2 | 46.7* | -6.0 | 10.2 | 1.0 | 2.3 | 16.6
CCOc1cc(/C=C2\C(=O)N(CCc3ccc(OC)c(OC)c3)C(C)=C2C(=O)OC)ccc1O | 0.8 | 43.3* | -3.5 | -11.5 | -10.7 | 0.9 | -1.6
O=C(CCl)N1CCN(CC(=O)N2CCCC2)CC1 | 1.0 | 81.7* | -6.1 | 2.4 | -2.2 | 1.4 | 80.5* | GSTO1 recomb ABPP=40.0
Cc1ccc(C)c(NCCC#N)c1 | 2.2 | 1.1 | -2.3 | 1.3 | 1.8 | 0.7 | x
Cc1nn(-c2ccc(Cl)cc2)c2[nH]c(CCl)cc(=O)c12 | -5.5 | 96.5* | -5.8 | -1.1 | -4.9 | -2.0 | 97.9* | GSTO1 recomb ABPP=72.0
CC(C)(C)C(=O)Nc1ccc(C(=O)Nc2cc(NC(=O)c3ccc(NC(=O)C(C)(C)C)cc3)cc(C(=O)O)c2)cc1 | -3.4 | -7.6 | -6.5 | -4.2 | -4.7 | -7.5 | x
SMILES | Fam108B counter | GSTO1 inh | PME-1 inh | PAD4 FP inh | LYPLA2 counter | LYPLA1 counter | GSTO1 confirm | others
O=C(CCl)N1N=C(c2cccs2)CC1c1ccco1 (stereo not given) | -6.2 | 92.0* | 3.2 | -0.7 | 8.9 | -0.6 | 100.2*
COc1cccc(C(=O)/C=C/Nc2ccc(NC(C)=O)cc2)c1 | 1.5 | 1.9 | 5.8 | -3.1 | -1.2 | -0.4 | x
O=C1C(Cl)=C(NCCN2CCOCC2)C(=O)c2ccccc21 | 4.4 | 41.5* | 0.4 | -14.7 | 0.6 | -2.5 | 6.1
COc1ccccc1N(/N=C1\Sc2ccccc2C1=O)C(C)=O | 6.0 | 44.1* | 0.4 | -15.2 | -3.5 | 0.4 | 75.0*
[C-]#[N+][C@H](O[C@@H]1O[C@H](CO)[C@@H](O)[C@H](O)[C@H]1O)c1ccccc1 | 1.9 | 1.2 | 4.6 | -2.0 | 2.5 | -1.3 | x
C=C(C)c1cccc(C(C)(C)NC(=O)Nc2ncccn2)c1 | 5.4 | 38.7* | -9.4 | -2.3 | -7.6 | -1.9 | 21.1
COc1cc(CNc2ccc(N3CCCCC3)cc2)ccc1OCC(=O)NC(C)(C)C | 2.1 | 47.3* | -3.9 | -9.3 | -4.3 | -3.3 | 4.8
O=C(C1CCCN(S(=O)(=O)c2ccc(Br)cc2)C1)N1CCN(Cc2ccccc2)CC1 (stereo not given) | -0.4 | -2.3 | 10.2 | -7.1 | 4.8 | -3.6 | x
COc1ccc(C2NC(=O)c3sc4nc(C)c(C(C)=O)c(-c5ccc(Cl)cc5)c4c3N2)cc1 (stereo not given) | 3.0 | 6.8 | 0.7 | -0.3 | -2.1 | -8.4 | x
O=c1cc(-c2ccc(O)c(O)c2)oc2cc(O)cc(O)c12 | 7.9 | 50.1* | -16.7 | 1.3 | -24.9 | -18.4 | 46.8*
CCN(CC)c1ccc(/C=N/NC(=O)Nc2ccccc2)cc1 | 5.8 | 11.5 | 12.0 | 0.3 | 1.0 | -0.3 | x
Cc1ccc(N(NC(=O)C(O)(c2ccccc2)c2ccccc2)C(=O)CCl)cc1 | 1.7 | 82.3* | -1.1 | 7.3 | -0.6 | -4.8 | 92.2*

High-throughput results from PubChem BioAssay.
